Results: PubChem BioAssay (EPA / NIEHS)
Records with an inconclusive call do not appear. Calls of active or inactive are those of the source. How the source made its calls, unless noted: active means hit-call score of the fitted dose curve at least 0.9, where 1 is the maximum; inconclusive means response in the unintended direction; inactive means score below 0.9.

Key:
[1] = molecular target: PGR (gene 5241) (UniProt P06401); experiment: TOX21_PR_BLA_Followup_Agonist_ratio: Tox21 HEK293 Progesterone Receptor (PR) Agonism Beta-lactamase Follow-Up Assay, Ratio (AID 2283933)
Sequence of PGR (gene 5241) (P06401 whole entry, looked up): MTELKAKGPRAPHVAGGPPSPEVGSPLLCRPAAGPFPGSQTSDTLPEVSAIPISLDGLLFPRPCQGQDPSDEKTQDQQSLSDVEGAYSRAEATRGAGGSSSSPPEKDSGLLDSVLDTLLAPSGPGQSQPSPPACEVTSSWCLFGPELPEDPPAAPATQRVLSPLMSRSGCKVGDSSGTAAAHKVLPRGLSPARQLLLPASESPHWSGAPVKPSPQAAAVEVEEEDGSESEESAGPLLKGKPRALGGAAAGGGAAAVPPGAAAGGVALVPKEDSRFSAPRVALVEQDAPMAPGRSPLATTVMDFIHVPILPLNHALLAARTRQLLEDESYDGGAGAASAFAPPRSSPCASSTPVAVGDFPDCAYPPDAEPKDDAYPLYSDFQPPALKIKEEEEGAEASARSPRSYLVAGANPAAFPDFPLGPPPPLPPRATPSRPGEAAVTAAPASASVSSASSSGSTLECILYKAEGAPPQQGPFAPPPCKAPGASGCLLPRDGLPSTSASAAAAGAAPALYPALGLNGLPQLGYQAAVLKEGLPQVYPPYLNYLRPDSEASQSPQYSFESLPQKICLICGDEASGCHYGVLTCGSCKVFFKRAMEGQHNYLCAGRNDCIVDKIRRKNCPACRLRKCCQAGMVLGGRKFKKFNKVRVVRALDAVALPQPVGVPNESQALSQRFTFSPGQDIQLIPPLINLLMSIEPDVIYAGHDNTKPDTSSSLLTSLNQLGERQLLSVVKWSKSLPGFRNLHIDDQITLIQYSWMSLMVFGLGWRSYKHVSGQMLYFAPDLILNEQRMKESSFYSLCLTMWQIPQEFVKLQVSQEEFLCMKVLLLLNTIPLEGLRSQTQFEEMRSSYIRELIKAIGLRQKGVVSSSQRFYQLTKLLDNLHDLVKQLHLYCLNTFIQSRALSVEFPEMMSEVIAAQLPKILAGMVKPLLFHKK
Summary of the method: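 Cells were seeded and held 6 hr before compound addition, exposed for 16 hr at 37C, then given FRET substrate for 2 hr at room temperature. Agonism was scored from the blue/green substrate cleavage ratio against DMSO controls.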

[2] = TOX21_PR_BLA_Followup_Agonist_viability: Viability Assessment in the Tox21 HEK293 Progesterone Receptor (PR) Agonism Beta-lactamase Follow-Up Assay (AID 2283935);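 further: signal loss means lower viability so actives are cytotoxic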
Summary of the method: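 Cells were plated in medium with 2% charcoal-stripped FBS and rested 6 hr. Compounds in DMSO were then added for 16 hr at 37C, followed by the FRET substrate step and CellTiter-Glo luminescence after 30 min.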

[3] = molecular target: PGR (gene 5241) (UniProt P06401); experiment: TOX21_PR_LUC_Followup_Agonist: Tox21 HEK293 Progesterone Receptor (PR) Agonism Luciferase Follow-Up Assay (AID 2283937; active means hit-call score of the fitted dose curve at least 0.9, where 1 is the maximum; inactive means score below 0.9)
Summary of the method: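 Seed HEK293-PR-A-luc cells, wait 5 h, add compounds in DMSO, incubate 16 h at 37C, add ONE-Glo, read luminescence after 30 min. Activity is increase over DMSO controls; run with a viability counter-screen.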

[4] = molecular target: PGR (gene 5241) (UniProt P06401); experiment: TOX21_PR_LUC_Followup_Antagonist: Tox21 HEK293 Progesterone Receptor (PR) Antagonism Luciferase Follow-Up Assay (AID 2283938);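 further: curve fitted upward as signal gain over DMSO baseline despite antagonist label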
Summary of the method: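 Luminescence from ONE-Glo reagent, measured after 30 min at room temperature, served as readout. Cells (HEK293 carrying PR-A-luc) had been treated 16 h at 37C with DMSO-dissolved compounds. Activity was fitted against DMSO controls.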

[5] = TOX21_PR_LUC_Followup_Antagonist_viability: Viability Assessment in the Tox21 HEK293 Progesterone Receptor (PR) Antagonism Luciferase Follow-Up Assay (AID 2283940)
Summary of the method: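 HEK293-PR-A-luc, 3,000 cells/well; 5 h at 37C/0% CO2; compound pin transfer; 16 h incubation; CellTiter-Glo ATP luminescence, signal loss = cytotoxicity.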

[6] = TOX21_PR_LUC_Followup_Agonist_viability: Viability Assessment in the Tox21 HEK293 Progesterone Receptor (PR) Agonism Luciferase Follow-Up Assay (AID 2283941);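 further: loss of signal means cytotoxicity so actives lower viability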
Summary of the method: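 Multiplexed viability endpoint of the PR agonist luciferase follow-up: HEK293-PR-A-luc cells treated 16 h at 37C, with viability scored as decrease in CellTiter-Glo ATP signal.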

[7] = TOX21_PR_BLA_Followup_Antagonist_viability: Viability Assessment in the Tox21 HEK293 Progesterone Receptor (PR) Antagonism Beta-lactamase Follow-Up Assay (AID 2283936);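 further: cells exposed to compound with R5020 agonist for 16 h; hits lower the luminescence signal meaning cytotoxicity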
Summary of the method: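 PR-UAS-bla HEK293T cells in medium with 2% charcoal-stripped FBS were treated with compounds plus R5020 for 16 hr at 37C. After the beta-lactamase read, CellTiter-Glo was added to the same wells and luminescence read after 30 min at room temperature.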

[8] = CEETOX_H295R_DOC_noMTC: CeeTox H295R High-throughput Steroidogenesis Assay for DOC, maximum tolerated concentration (MTC) filtered results only (AID 2283918; active means hit-call score of the fitted dose curve at least 0.9, where 1 is the maximum; inactive means score below 0.9); conditions: actives raise or lower the signal
Summary of the method: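 11-Deoxycorticosterone secreted by human adrenal H295R cells quantified by HPLC-MS/MS after 48 h chemical exposure (0.1% DMSO), following 48 h 10 uM forskolin prestimulation. Concentrations not filtered by MTT-derived MTC; bidirectional fitting.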

[9] = CEETOX_H295R_ESTRADIOL_noMTC: CeeTox H295R High-throughput Steroidogenesis Assay for Estradiol, maximum tolerated concentration (MTC) filtered results only (AID 2283919; active means hit-call score of the fitted dose curve at least 0.9, where 1 is the maximum; inactive means score below 0.9); conditions: actives raise or lower the signal
Summary of the method: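 Readout: dansyl-derivatized estradiol quantified by LC-MS/MS in medium from H295R cells dosed 48 h (0.1% DMSO) following 48 h forskolin (10 uM) prestimulation. Gain or loss of signal fitted against DMSO; no MTC filtering applied.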

[10] = CEETOX_H295R_PROG_noMTC: CeeTox H295R High-throughput Steroidogenesis Assay for Progesterone (PROG), maximum tolerated concentration (MTC) filtered results only (AID 2283920; active means hit-call score of the fitted dose curve at least 0.9, where 1 is the maximum; inactive means score below 0.9); conditions: actives raise or lower the signal
Summary of the method: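 Progesterone secreted into medium was measured by HPLC-MS/MS after MTBE extraction, following 48 h chemical exposure (0.1% DMSO) of forskolin-prestimulated (10 uM, 48 h) H295R adrenal cells. Gain or loss fitted against DMSO; no MTC filtering.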

[11] = CEETOX_H295R_ESTRONE_noMTC: CeeTox H295R High-throughput Steroidogenesis Assay for Estrone, maximum tolerated concentration (MTC) filtered results only (AID 2283921; active means hit-call score of the fitted dose curve at least 0.9, where 1 is the maximum; inactive means score below 0.9); conditions: actives raise or lower the signal
Summary of the method: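 Estrone in spent medium, quantified by tandem MS following dansyl chloride derivatization, after 48 h chemical exposure (0.1% DMSO) of forskolin-prestimulated (10 uM, 48 h) H295R cells; concentrations not MTC-filtered, bidirectional fit against DMSO.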

[12] = CEETOX_H295R_TESTO_noMTC: CeeTox H295R High-throughput Steroidogenesis Assay for Testosterone (TESTO), maximum tolerated concentration (MTC) filtered results only (AID 2283924; active means hit-call score of the fitted dose curve at least 0.9, where 1 is the maximum; inactive means score below 0.9); conditions: actives raise or lower the signal
Summary of the method: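 Medium testosterone, measured by HPLC-MS/MS after liquid-liquid extraction, was fitted in both directions relative to DMSO without MTC filtering. Adrenal H295R cells received 48 h chemical exposure (0.1% DMSO final) after 48 h forskolin (10 uM) prestimulation; viability by MTT.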

[13] = molecular target: Thyroid hormone receptor alpha (Rattus norvegicus) + Thyroid hormone receptor beta (Rattus norvegicus) (UniProt P18113+P63059); experiment: TOX21_TR_LUC_GH3_Agonist_Followup: Tox21 GH3 Thyroid Hormone Receptor Agonism Luciferase Follow-Up Assay (AID 2283939)
Sequence of Thyroid hormone receptor alpha (Rattus norvegicus) + Thyroid hormone receptor beta (Rattus norvegicus) (P63059 whole entry, looked up): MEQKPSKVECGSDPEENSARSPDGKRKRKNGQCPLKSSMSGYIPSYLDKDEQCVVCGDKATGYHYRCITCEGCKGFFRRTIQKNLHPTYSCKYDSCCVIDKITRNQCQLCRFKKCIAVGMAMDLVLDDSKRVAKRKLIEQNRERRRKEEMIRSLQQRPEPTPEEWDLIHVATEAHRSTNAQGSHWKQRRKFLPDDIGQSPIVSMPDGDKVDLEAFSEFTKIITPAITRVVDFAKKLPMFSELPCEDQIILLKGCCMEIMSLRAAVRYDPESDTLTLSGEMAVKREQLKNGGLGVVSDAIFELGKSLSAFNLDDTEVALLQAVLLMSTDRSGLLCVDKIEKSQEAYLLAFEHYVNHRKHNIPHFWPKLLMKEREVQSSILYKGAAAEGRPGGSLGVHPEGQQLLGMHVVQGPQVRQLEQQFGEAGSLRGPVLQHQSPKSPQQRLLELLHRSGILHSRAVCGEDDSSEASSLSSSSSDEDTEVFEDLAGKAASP
Sequence of Thyroid hormone receptor alpha (Rattus norvegicus) + Thyroid hormone receptor beta (Rattus norvegicus) (P18113 whole entry, looked up): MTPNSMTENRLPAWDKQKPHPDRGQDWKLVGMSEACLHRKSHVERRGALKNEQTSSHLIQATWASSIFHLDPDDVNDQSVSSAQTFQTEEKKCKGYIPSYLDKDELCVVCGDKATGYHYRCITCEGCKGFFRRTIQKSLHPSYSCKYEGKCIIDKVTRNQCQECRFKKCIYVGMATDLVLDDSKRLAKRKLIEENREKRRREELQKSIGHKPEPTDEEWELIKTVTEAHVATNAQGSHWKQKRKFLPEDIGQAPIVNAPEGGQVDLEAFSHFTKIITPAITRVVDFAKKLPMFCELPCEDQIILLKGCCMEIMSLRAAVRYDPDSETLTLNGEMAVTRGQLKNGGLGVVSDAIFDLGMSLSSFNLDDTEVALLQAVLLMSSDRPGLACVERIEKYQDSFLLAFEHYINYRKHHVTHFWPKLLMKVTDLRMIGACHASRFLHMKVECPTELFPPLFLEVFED
Summary of the method: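 Agonist-mode confirmatory run: 15 concentrations (5 nM to 92 uM final) on GH3 rat pituitary cells, 24 h at 37C/5% CO2, T3 as positive control. Luminescence read with ONE-Glo after 30 min.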

[14] = molecular target: THRA (gene 7067) (UniProt P10827); experiment: TOX21_TRA_COA_Agonist_Followup_ratio: Tox21 Thyroid Hormone Receptor alpha Agonism through Coactivator Recruitment Follow-Up Assay, Ratio (AID 2283948; active means hit-call score of the fitted dose curve at least 0.9, where 1 is the maximum; inactive means score below 0.9)
Sequence of THRA (gene 7067) (P10827 whole entry, looked up, the tested form may be a part): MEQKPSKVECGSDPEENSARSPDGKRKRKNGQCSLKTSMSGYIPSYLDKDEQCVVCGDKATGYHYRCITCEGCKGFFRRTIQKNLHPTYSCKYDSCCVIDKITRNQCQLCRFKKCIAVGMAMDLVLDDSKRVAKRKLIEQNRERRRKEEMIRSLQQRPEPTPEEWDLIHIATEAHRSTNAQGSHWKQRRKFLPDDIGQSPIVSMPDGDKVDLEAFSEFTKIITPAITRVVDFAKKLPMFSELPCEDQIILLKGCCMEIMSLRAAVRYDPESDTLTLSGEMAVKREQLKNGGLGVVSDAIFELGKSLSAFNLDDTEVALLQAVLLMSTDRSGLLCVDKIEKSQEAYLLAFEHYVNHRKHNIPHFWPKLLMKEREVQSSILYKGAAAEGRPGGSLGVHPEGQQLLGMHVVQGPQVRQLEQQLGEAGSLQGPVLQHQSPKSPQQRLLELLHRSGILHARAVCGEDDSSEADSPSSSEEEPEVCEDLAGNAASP
Summary of the method: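 GST-TRa LBD 2.5 nM + 0.10% BSA + cpd; add fluorescein-SRC-2 200 nM, Tb-anti-GST 2 nM. TR-FRET ex 340, em 520/495 ratio. Norm: DMSO 0%, T3 100%; gain-of-signal fit.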

[15] = molecular target: THRB (gene 7068) (UniProt P10828); experiment: TOX21_TRB_COA_Agonist_Followup_ratio: Tox21 Thyroid Hormone Receptor beta Agonism through Coactivator Recruitment Follow-Up Assay, Ratio (AID 2283963; active means hit-call score of the fitted dose curve at least 0.9, where 1 is the maximum; inactive means score below 0.9)
Sequence of THRB (gene 7068) (P10828 whole entry, looked up, the tested form may be a part): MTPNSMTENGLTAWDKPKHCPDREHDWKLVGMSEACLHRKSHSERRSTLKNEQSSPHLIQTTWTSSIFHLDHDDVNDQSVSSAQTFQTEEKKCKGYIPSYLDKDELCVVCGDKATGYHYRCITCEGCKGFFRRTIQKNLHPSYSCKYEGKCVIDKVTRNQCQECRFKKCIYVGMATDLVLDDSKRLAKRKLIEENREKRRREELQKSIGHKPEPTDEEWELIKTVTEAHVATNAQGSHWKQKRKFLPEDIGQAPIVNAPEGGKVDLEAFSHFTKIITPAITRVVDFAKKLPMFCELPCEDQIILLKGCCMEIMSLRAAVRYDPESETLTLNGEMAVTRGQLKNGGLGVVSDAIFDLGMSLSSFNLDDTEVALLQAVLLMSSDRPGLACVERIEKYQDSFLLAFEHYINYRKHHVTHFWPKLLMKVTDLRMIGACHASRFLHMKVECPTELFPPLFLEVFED
Summary of the method: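 Cell-free TR-FRET coactivator recruitment: GST-tagged TRβ LBD (5.0 nM) with 0.10% BSA incubated with compound, then fluorescein-SRC-2 peptide (200 nM) and Tb-anti-GST antibody (2 nM) added. 520:495 nm ratio normalized to DMSO (0%) and T3 (100%).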

[16] = molecular target: Retinoic acid receptor RXR-alpha (Homo sapiens) (UniProt P19793); experiment: TOX21_TR_RXR_BLA_Agonist_Followup_ratio: Tox21 Thyroid Hormone Receptor beta Retinoid X Receptor alpha (RXRa) Agonism Beta-lactamase (BLA) Follow-Up Assay, Ratio (AID 2283968)
Sequence of Retinoic acid receptor RXR-alpha (Homo sapiens) (P19793 whole entry, looked up): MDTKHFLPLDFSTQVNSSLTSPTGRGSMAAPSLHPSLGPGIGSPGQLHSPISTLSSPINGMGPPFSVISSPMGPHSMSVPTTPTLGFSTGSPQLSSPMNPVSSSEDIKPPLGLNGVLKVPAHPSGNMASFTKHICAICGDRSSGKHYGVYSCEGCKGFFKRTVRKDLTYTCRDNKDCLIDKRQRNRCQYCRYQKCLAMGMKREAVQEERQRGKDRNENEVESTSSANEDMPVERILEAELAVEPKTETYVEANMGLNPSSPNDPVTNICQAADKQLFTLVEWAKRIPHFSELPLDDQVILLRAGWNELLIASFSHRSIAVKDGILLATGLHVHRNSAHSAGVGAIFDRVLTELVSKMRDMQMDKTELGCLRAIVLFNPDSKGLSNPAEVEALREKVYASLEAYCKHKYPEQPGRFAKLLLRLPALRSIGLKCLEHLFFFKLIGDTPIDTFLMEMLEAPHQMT
Summary of the method: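 Cells were first allowed to attach for 5 h, after which compounds in DMSO were pinned at 11 concentrations and incubated 16 h at 37C. LiveBLAzer CCF4-AM substrate was then added for 2 h at room temperature before reading 460 and 530 nm fluorescence.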

[17] = TOX21_TR_RXR_BLA_Agonist_Followup_viability: Viability Assessment in the Tox21 Thyroid Hormone Receptor beta Retinoid X Receptor alpha (RXRa) Agonism Beta-lactamase (BLA) Follow-Up Assay (AID 2283970)
Summary of the method: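 Viability counter-screen run alongside the RXRa bla follow-up: HEK293T reporter cells were treated for 16h at 37C in stripped-serum medium, then ATP was quantified by luciferase-coupled CellTiter-Glo. Decreased signal relative to DMSO marked cytotoxicity.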

[18] = TOX21_TRB_BLA_Agonist_Followup_viability: Viability Assessment in the Tox21 Thyroid Hormone Receptor beta Agonism Beta-lactamase (BLA) Follow-Up Assay (AID 2283956)
Summary of the method: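 Viability was read as CellTiter-Glo luminescence in the same wells as the TRb-bla agonist read-out. HEK293T GAL4-TRb LBD cells were treated for 18 h (37C, 5% CO2) at 11 concentrations in triplicate. Fits were bidirectional versus DMSO baseline.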

[19] = CCTE_Harrill_HTTr_Viability_DMEM_6hr: (Pilot) CCTE's 6-hour Cell Viability Assessment for the High-Throughput Transcriptomics (HTTr) Platform, in MCF-7 cells cultured in DMEM + 10% fetal bovine serum, Harrill Lab (AID 2283973; active means hit-call score of the fitted dose curve at least 0.9, where 1 is the maximum; inactive means score below 0.9)
Summary of the method: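 Propidium iodide uptake imaged by high-content analysis after six hours of chemical treatment in an eight-concentration series. Cells: MCF-7 grown in DMEM with 10% fetal bovine serum; DMSO as baseline.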

[20] = molecular target: THRB (gene 7068) (UniProt P10828); experiment: TOX21_TRB_BLA_Agonist_Followup_ratio: Tox21 Thyroid Hormone Receptor beta Agonism Beta-lactamase (BLA) Follow-Up Assay, Ratio (AID 2283954)
Summary of the method: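 Agonist mode: compounds (11-point, triplicate) incubated 18 h with HEK293T cells carrying GAL4-DBD/human TRβ-LBD and UAS-β-lactamase. Blue/green (460/530 nm) FRET ratio read after 2 h CCF4-AM loading; CellTiter-Glo viability run in the same plates.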

Measured: AC50

CC12CC1(C)C(=O)N(c1cc(Cl)cc(Cl)c1)C2=O (centres undefined)
inactive: [1] | [2] | [3] | [4] | [5] | [6]

C[C@]12CC[C@H](O)CC1=CC[C@@H]1[C@@H]2CC[C@]2(C)C(=O)CC[C@@H]12
inactive: [2] | [7] | [4] | [5] | [6]

O=C1C2(Cl)C3(Cl)C4(Cl)C(Cl)(Cl)C5(Cl)C3(Cl)C1(Cl)C5(Cl)C24Cl (centres undefined)
inactive: [1] | [7] | [3] | [5] | [6]
active: [2] 66.2 µM | [4] 33.8 µM

c1cc[c]([Hg][c]2ccccc2)cc1
inactive: [9] | [11]
active: [8] 2.26 µM | [10] 21.9 µM | [12] 67.9 µM

NNC(=S)NN
inactive: [13] | [14] | [15] | [16] | [17]

CC(C)(OO)c1ccccc1
inactive: [14] | [18] | [15] | [16] | [17]

C[C@@H]1C[C@@H]([C@H](O)CC2CC(=O)NC(=O)C2)C(=O)[C@@H](C)C1
inactive: [19]

Oc1ccc(-c2ccccc2)cc1
active: [4] 33 µM
inactive: [2] | [7] | [5]

Clc1ccc(C2(Cn3cncn3)CC(Br)CO2)c(Cl)c1 (centres undefined)
active: [4] 46.1 µM
inactive: [2] | [7] | [5] | [6]

CC(C)C1CCC(Cc2ccc(Cl)cc2)C1(O)Cn1cncn1 (centres undefined)
active: [2] 75.5 µM | [4] 22 µM
inactive: [7] | [5] | [6]

C=C(C)C(=O)[O][Sn]([CH2]CCC)([CH2]CCC)[CH2]CCC
inactive: [14] | [15]
active: [20] 68.3 µM | [18] 7.08 µM | [16] 0.116 µM | [17] 15.1 µM
